Measured values: article PMC4336329 (PLoS ONE, 2015)
Hit rate of the full screen: of about 310,000 compounds, about 2,200 (0.71%) showed an effect of 50% or more. The effect is printed as a negative number. Many of the other results were omitted from the sample, so strong results are more common in it than they were.

The compounds below were run against human ether-à-go-go-related gene (hERG) potassium channel (human, UniProt Q12809) (assay: primary screen, population patch clamp on CHO cells stably expressing hERG; higher = less effect of the substance).
human ether-à-go-go-related gene (hERG) potassium channel, sequence (Q12809 whole entry, looked up): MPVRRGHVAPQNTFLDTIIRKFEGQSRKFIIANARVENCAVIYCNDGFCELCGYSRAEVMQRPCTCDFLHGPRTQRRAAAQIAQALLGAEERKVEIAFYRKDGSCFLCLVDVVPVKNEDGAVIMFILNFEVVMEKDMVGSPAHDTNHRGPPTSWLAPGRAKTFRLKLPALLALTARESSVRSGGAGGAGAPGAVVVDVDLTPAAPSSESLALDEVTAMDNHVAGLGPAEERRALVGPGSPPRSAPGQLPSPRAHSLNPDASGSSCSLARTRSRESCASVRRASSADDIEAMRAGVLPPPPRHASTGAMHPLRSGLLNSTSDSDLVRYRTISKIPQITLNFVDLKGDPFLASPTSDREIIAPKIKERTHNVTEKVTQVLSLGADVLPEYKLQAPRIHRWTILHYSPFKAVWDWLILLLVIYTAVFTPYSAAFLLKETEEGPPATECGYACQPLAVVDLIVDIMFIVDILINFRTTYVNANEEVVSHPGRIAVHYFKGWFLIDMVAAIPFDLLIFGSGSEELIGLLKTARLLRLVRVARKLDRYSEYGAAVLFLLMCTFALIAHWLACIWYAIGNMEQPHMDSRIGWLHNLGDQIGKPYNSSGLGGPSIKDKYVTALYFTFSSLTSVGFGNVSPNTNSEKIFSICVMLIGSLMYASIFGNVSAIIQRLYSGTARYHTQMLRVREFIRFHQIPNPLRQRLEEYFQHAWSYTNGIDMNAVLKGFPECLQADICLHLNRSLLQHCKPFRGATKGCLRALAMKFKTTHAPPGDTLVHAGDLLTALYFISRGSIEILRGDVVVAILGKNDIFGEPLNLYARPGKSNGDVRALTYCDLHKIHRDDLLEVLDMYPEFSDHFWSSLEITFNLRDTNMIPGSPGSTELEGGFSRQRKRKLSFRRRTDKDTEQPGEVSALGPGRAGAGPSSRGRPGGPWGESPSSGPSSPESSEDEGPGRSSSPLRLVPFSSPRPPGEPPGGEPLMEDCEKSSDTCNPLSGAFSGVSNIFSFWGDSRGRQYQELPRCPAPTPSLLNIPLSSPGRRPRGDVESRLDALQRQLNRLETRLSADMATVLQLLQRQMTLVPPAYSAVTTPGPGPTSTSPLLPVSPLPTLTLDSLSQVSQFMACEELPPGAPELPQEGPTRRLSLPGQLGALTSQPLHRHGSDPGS

Structure (SMILES)	hERG current change (%, negative = inhibition) at 1uM
O=C(c1cncc(Br)c1)N1CCN(c2ccc([N+](=O)[O-])cc2)CC1	-62.2%
COc1ccccc1NS(=O)(=O)c1cccc(C(=O)NCC(c2ccco2)N2CCCCC2)c1 (centres unmarked)	-0.284%
CN(CC(=O)Nc1cccc(F)c1)C(=O)c1ccccc1Sc1ccccc1C#N	-8.06%
c1ccc2oc(SCc3cn4ccccc4n3)nc2c1	-12.5%
S=C(Nc1ccccc1Cl)N1CCC(c2ccccc2)C1 (centres unmarked)	-6.92%
NC(=O)CN1C(=O)NC2(CCCc3sccc32)C1=O (centres unmarked)	17%
N/C(=N\OC(=O)CCC1CCCCC1)c1cccc([N+](=O)[O-])c1	3.64%
Cc1ccc(-n2c(SCC(=O)NCc3cccs3)nnc2-c2ccoc2C)cc1	-16.5%
COc1ccc(C(=O)N/C(=C\c2ccco2)C(=O)NCCCn2ccnc2)cc1	-0.883%
COc1ccc(/C(C)=N/N=C2/NC(=O)CC(C(=O)O)S2)cc1 (centres unmarked)	5.89%
CCN(CC(=O)NCc1ccc(F)cc1)C(=O)c1ccc(Cl)cc1	-2.66%
O=C(CN1CCN(Cc2ccc3c(c2)OCO3)CC1)Nc1ccc(F)cc1	-82.6%
Cc1ccc(OC(F)F)c(NC(=O)Nc2ccc3c(c2)OCO3)c1	19.9%
Cc1ccc2nc(SC(C)C(=O)NC3CCCc4ccccc43)[nH]c2c1 (centres unmarked)	11.6%
CCc1nnc(NC(=O)CN2CCN(C(=O)c3ccccc3)CC2)s1	10.9%
OCC1(CCOc2ccccc2)CCN(Cc2ccc(OC(F)F)cc2)CC1	-87.1%
CN(CC#CCC(c1ccccc1)c1ccccc1)C(C)(C)C.Cl	-56.4%
CCC1CCCCN1CCCNC(=O)c1cn(CC)c2ccc(S(=O)(=O)N(C)C3CCCCC3)cc2c1=O (centres unmarked)	-75.5%
CCC1CCCCN1CCCNC(=O)c1cn(C)c2ccc(S(=O)(=O)N(C)C3CCCCC3)cc2c1=O (centres unmarked)	-2.04%
CCNC(=O)/C(=C/c1cccc([N+](=O)[O-])c1)NC(=O)c1ccc(C)cc1	-17.3%
Cc1nc2ccc([N+](=O)[O-])cc2c(=O)n1Cc1ccc(Br)cc1	14.8%
COc1ccc(C(OCC(O)CNCCc2ccc(S(N)(=O)=O)cc2)c2ccc(OC)cc2)cc1 (centres unmarked)	-1.33%

Structure (SMILES)	hERG current change (%, negative = inhibition) at 1uM
O=C(NC1CCN(Cc2ccccc2)CC1)C1CCN(c2nnc(-n3cccc3)s2)CC1	-28.2%
CCCCN(CCCC)CCNC(=O)c1cn(CC)c2ccc(S(=O)(=O)N(C)C3CCCCC3)cc2c1=O	-84.2%
CCNC(=S)NC1CC2CCCC(C1)N2Cc1ccc(C)cc1 (centres unmarked)	-12.3%
CNC(=O)c1cc2c(=O)n3cccc(C)c3nc2n(C(C)C)c1=N	-82.3%
C=CCNC(=O)C1CCN(c2cc(C)nc(-c3ccccc3)n2)CC1	-12.2%
CC(=O)Nc1cc2c3c(c1)CCN3C(=O)CC2	22.9%
COc1ccc(C(=O)Nc2ccc(NC(C)=O)cc2)cc1S(=O)(=O)N1CCCC1	16.9%
COc1ccc(/C=N/NC(=O)c2ccncc2)cc1CN1CCOCC1	6.59%
CN(Cc1ccccc1)C(=O)CN1C(=O)NC(C)(c2ccc(Cl)cc2)C1=O (centres unmarked)	12.8%
COC(=O)c1nn(-c2cccc(C(F)(F)F)c2)ccc1=O	8.73%
O=C(Nc1cccc(Cl)c1N1CCOCC1)c1ccco1	4.55%
COC(=O)c1ccc(Nc2cc(C)nc3ccc(C)cc23)cc1.Cl	-9.09%
O=C(O)c1ccc(N/N=C/c2ccncc2)cc1	10%
OC(COc1ccccc1)CN1CCCC1 (centres unmarked)	9.18%
O=C(N/N=C1\CCCc2ccccc21)c1cccc(Br)c1	9.96%
COc1cccc(N2CCN(CC(=O)Nc3ccc(SC(F)F)cc3)CC2)c1	-27.7%
O=C(Cn1cc2c(n1)CCCCC2)N1CCCCC1	9.12%
Cc1nc(C(=O)Nc2cc(Cl)ccc2Cl)nn1-c1cc(OC(C)C)c(Cl)cc1Cl	-0.146%
CS(=O)(=O)N1CCN(C2CCN(Cc3ccccc3)CC2)CC1	7.88%
CCOC(=O)N1CCN(Cc2nc(N)nc(Nc3ccc(OCC)cc3)n2)CC1	-56%
O=C(CN1CCCC1=O)NCCc1ccccc1	8.88%
CC(C)c1cc(C(=O)N2CCCC(N3CCN(c4ccc(F)cc4)CC3)C2)no1 (centres unmarked)	-36.4%

Structure (SMILES)	hERG current change (%, negative = inhibition) at 1uM
CCOc1ccc2oc(C(=O)NCc3ccccc3CN3CCCC3)c(C)c2c1	-12.2%
COc1ccc(-n2cc(CNC3CCC(O)CC3)c(-c3cccc(F)c3)n2)cc1 (centres unmarked)	4.86%
COc1ccc(NC(=O)/C=C/c2ccc(C)o2)cc1S(=O)(=O)N1CCOCC1	3.88%
O=C(O)c1cccc(Nc2ccc([N+](=O)[O-])c3nonc23)c1	2.1%
CCN(CC)CCOC(=O)c1ccc(Cl)cc1Cl.Cl	-8.41%
NC(=O)CN1CCN(Cc2ccc3c(c2)OCO3)CC1	22.5%
Cc1ccc(NS(=O)(=O)c2ccc3c(c2)N(C)CCO3)cc1	-79.6%
COc1ccc(C(=O)C2CCCN(Cc3ccsc3)C2)cc1OC (centres unmarked)	-38.5%
O=[N+]([O-])c1ccc(C[n+]2c(-c3ccccc3)cc(-c3ccccc3)cc2-c2ccccc2)cc1.[O-][Cl+3]([O-])([O-])[O-]	7.61%
Cc1ccc(-c2ccc(C(=O)NCCCNC(=O)c3cnccn3)o2)cc1Cl	18.8%
COc1cccc(NC(=O)NCCCCc2ccccc2)c1	-0.169%
COC(=O)C1C(O)CCC2CN3CCc4c([nH]c5ccccc45)C3CC21 (centres unmarked)	1.1%
N#Cc1ccc(OCC(O)CN2CCN(c3ncc(C(F)(F)F)cc3Cl)CC2)cc1 (centres unmarked)	-81.4%
CC1CC1C(=O)Nc1nc(-c2cccs2)c(-c2cccs2)s1 (centres unmarked)	7.23%
Cn1c(SCC(=O)NC2CCS(=O)(=O)C2)nnc1-c1ccco1 (centres unmarked)	10.3%
Cc1cc(C)nc(OC(C(=O)O)C(OCCC(C)C)(c2ccccc2)c2ccccc2)n1 (centres unmarked)	10.8%
O=C(CCCN1C(=O)/C(=C/c2ccc3c(c2)OCO3)SC1=S)Nc1cccc(C(=O)O)c1	9.71%
Cn1c(SCC(=O)Nc2cccc(F)c2)nnc1-c1cccnc1	-6.1%
O=C(NC1CCN(CC(=O)N(c2ccccc2)c2ccccc2)CC1)c1ccc([N+](=O)[O-])cc1	-78.6%
Cc1sc2nc(CN3CCCCC3)nc(Nc3ccc4c(c3)OCCO4)c2c1C	-89.2%
O=C(CSc1nnc(-c2ccco2)o1)N1c2ccccc2CCc2ccccc21	9.21%
COc1cc(CN(C)CC2CCCN(CCc3cccc(C(F)(F)F)c3)C2)ccc1O (centres unmarked)	2.96%

Structure (SMILES)	hERG current change (%, negative = inhibition) at 1uM
CN1CCN(Cc2nnc3n2-c2ccc(Cl)cc2C(c2ccccc2)=NC3)CC1.O=CO	-31.9%
CCN(Cc1ccncc1)C(=O)c1cc(COc2c(C)cccc2C)on1	-63.1%
COc1ccc(N2CCN(C(=O)/C=C/c3ccco3)CC2)cc1	6.52%
Cn1c(CSCc2ccc(F)cc2)n[nH]c1=S	13.6%
O=C(Cc1ccc(NS(=O)(=O)c2cccc(C(F)(F)F)c2)cc1)NCCN1CCOCC1	5.88%
COc1ccc2c(c1)C(=O)CC(c1ccc3c(c1)OCCO3)O2 (centres unmarked)	16.1%
C(=C\c1ccccc1)/CSc1nnc(-c2cccnc2)n1Cc1ccco1	-51.9%
O=c1c2c(-c3cccs3)csc2ncn1-c1ccc(Br)cc1	-2.84%
COc1ccc(C(=O)c2c3ccc(C(F)(F)F)cc3[n+]([O-])n2CCC[NH3+])cc1.[Cl-]	-63%
O=c1cc(CS(=O)(=O)c2ccccc2)nc(-c2ccncc2)[nH]1	11.3%
CCN(CC)CCNC(=O)c1ccc(Cl)c(S(=O)(=O)N2CCCCCC2)c1.Cl	-52.2%
CC(C)CN1CCN(Cc2nc3ccccc3s2)CC1CCO (centres unmarked)	-5.53%
COC(=O)c1cc2c(=O)n3ccccc3nc2n(Cc2cccnc2)c1=N	-51.5%
Cc1ccc(OCC(O)CN2CCN(CC(O)COc3ccc(C)cc3)CC2)cc1 (centres unmarked)	-8.83%
O=C(C[n+]1cccc(C(=O)Nc2ccccc2)c1)c1ccc([N+](=O)[O-])cc1.[Br-]	-61%
Cc1ccc2nc(SCC(=O)NC3CCCCC3)nc(=O)n2c1	-4.63%
Cc1cccc(OCC(=O)Nc2ccc3c(c2)nc(CCN2CCN(C)CC2)n3C)c1	-6.31%
COc1ccc2[nH]c(=O)c(CN(Cc3cccnc3)S(=O)(=O)c3ccccc3F)cc2c1	7.89%
c1cncc(-c2nc(-c3ccc4c(c3)OCCO4)cs2)c1	9.93%
N=c1c2c(-c3ccccc3)c(-c3ccccc3)oc2ncn1CCCN1CCOCC1	-84.5%
